In PubChem BioAssay (NCI) one finds growth inhibition data, which are given here for eight compounds.

A short description of experiment [1]: NCI Yeast Anticancer Drug Screen. Data for the rad50 strain (AID 155).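 Note: 0% = growth of vehicle-only cultures of the same strain.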 As to conditions: S. cerevisiae rad50 strain growth inhibition, hits give high values. In short, it runs like this: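 Compounds were tested on a yeast strain with an engineered DNA damage repair alteration; the reported value is growth inhibition normalised to vehicle treatment.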
Experiment [2] can be described thus: NCI Yeast Anticancer Drug Screen. Data for the mec2-1 strain (AID 157). As to conditions: S. cerevisiae mec2-1 strain, hits give high values. In short, it runs like this:
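Using mec2-1 yeast: add compound, measure growth, express inhibition versus vehicle-treated cultures.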

Experiment [3] in a line: NCI Yeast Anticancer Drug Screen. Data for the sgs1 mgt1 strain (AID 161).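 Note: 0% = growth of cultures given vehicle only.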 Particulars: S. cerevisiae sgs1 mgt1 strain, hits give high values. The procedure, abridged: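 Compounds are added to genetically altered yeast, and growth is compared with cultures given vehicle alone to give percent inhibition.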
Experiment [4] in a line: NCI Yeast Anticancer Drug Screen. Data for the cln2 rad14 strain (AID 165).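 Note: 0% = growth equal to vehicle treated cultures.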 As to conditions: S. cerevisiae cln2 rad14 strain, hits give high values. The procedure, abridged: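 Yeast strain cln2 rad14, bearing defects in cell cycle control and DNA repair, serves as the test system; values reflect growth inhibition compared with vehicle.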
A short description of experiment [5]: NCI Yeast Anticancer Drug Screen. Data for the bub3 strain (AID 167). As to conditions: S. cerevisiae bub3 mutant strain, hits give high values. In short, it runs like this:
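Growth of a checkpoint-deficient yeast mutant is measured after compound exposure. Values represent inhibition relative to vehicle.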

Experiment [6] can be described thus: NCI Yeast Anticancer Drug Screen. Data for the mlh1 rad18 strain (AID 175). As to conditions: S. cerevisiae mlh1 rad18 strain growth inhibition, hits give high values. In short, it runs like this: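 Steps: expose repair-defective yeast to compound; measure growth; express inhibition against vehicle-treated controls.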
[7] abbreviates: at 5.0 µM (retest, dose inferred, filed as 0.5).
Setting [8] is: at 50.0 µM (retest, dose inferred, filed as 5.0).

Compounds without any hit were thinned out: in the full panel of roughly 79,000, 15% have a hit. Unmarked numbers belong to inactive results. The source made the active and inactive calls. Cut-off read from the data, not from the text of the source: active = growth inhibition above about 70%; inactive = the rest.

Consider `C=C1CC2(CCS(=O)(=O)c3ccccc32)OC1=O` (centres undefined), for which the growth inhibition was 2% in experiment [1] (setting [7]); 27% in experiment [1] (setting [8]); 25.6% in experiment [1] (at 50.0 µM); 5% in experiment [2] (setting [7]); 35% in experiment [2] (setting [8]); 60.6% in experiment [2] (at 50.0 µM). The growth inhibition in experiment [3] (setting [7]) is 7%; in experiment [3] (setting [8]), 37%; in experiment [3] (at 50.0 µM) it was 69%; in experiment [4] (setting [7]) it was 6%; in experiment [4] (setting [8]), 15%; in experiment [4] (at 50.0 µM) it was 36.6%. The growth inhibition in experiment [5] (setting [7]) was 2%; in experiment [5] (setting [8]), 47%; in experiment [5] (at 50.0 µM), 46.6%; in experiment [6] (setting [7]), 2%; in experiment [6] (setting [8]), 49%; in experiment [6] (at 50.0 µM) it was 48.9%.
Consider `CN1C=COC1N=C1CCCCC1` (centres undefined), for which the growth inhibition is 13% in experiment [1] (setting [7]); 10% in experiment [1] (setting [8]); -24.2% in experiment [1] (at 50.0 µM); -1% in experiment [2] (setting [7]); -5% in experiment [2] (setting [8]); -7% in experiment [2] (at 50.0 µM). Also, the growth inhibition in experiment [3] (setting [7]) was -2%; in experiment [3] (setting [8]), 17%; in experiment [3] (at 50.0 µM) it was -5.2%; in experiment [4] (setting [7]), 11%; in experiment [4] (setting [8]), 0%; in experiment [4] (at 50.0 µM), 16.6%. The growth inhibition is 18% in experiment [5] (setting [7]); 10% in experiment [5] (setting [8]); -13% in experiment [5] (at 50.0 µM); -13% in experiment [6] (setting [7]); 6% in experiment [6] (setting [8]); -32.1% in experiment [6] (at 50.0 µM).
`O=C(c1cccs1)N(C(=S)N1CCN(c2ccccn2)CC1)C1CCCCC1`: the growth inhibition is 4% in experiment [1] (setting [7]); 66% in experiment [1] (setting [8]); 54.5% in experiment [1] (at 50.0 µM); -8% in experiment [2] (setting [7]); 61% in experiment [2] (setting [8]); 54.8% in experiment [2] (at 50.0 µM). Moreover, the growth inhibition in experiment [3] (setting [7]) was 8%; in experiment [3] (setting [8]), 31%; in experiment [3] (at 50.0 µM) it was 67.2%; in experiment [4] (setting [7]), 15%; in experiment [4] (setting [8]), 44%; in experiment [4] (at 50.0 µM) it was 38.8%. Moreover, the growth inhibition in experiment [5] (setting [7]) is 2%; in experiment [5] (setting [8]), 31%; in experiment [5] (at 50.0 µM), 68.6%; in experiment [6] (setting [7]), 8%; in experiment [6] (setting [8]), 29%; in experiment [6] (at 50.0 µM) it was 49.6%.
As to `CCOc1ccc2c(c1)n([O-])c1ccccc1[n+]2=O`, the growth inhibition in experiment [1] (setting [7]) was 88% (active); in experiment [1] (setting [8]), 98% (active); in experiment [1] (at 50.0 µM), 56%; in experiment [2] (setting [7]), 12%; in experiment [2] (setting [8]), 99% (active); in experiment [2] (at 50.0 µM), 97.4% (active). Further, the growth inhibition was 55% in experiment [3] (setting [7]); 99% (active) in experiment [3] (setting [8]); 99.2% (active) in experiment [3] (at 50.0 µM); 31% in experiment [4] (setting [7]); 98% (active) in experiment [4] (setting [8]); 98.1% (active) in experiment [4] (at 50.0 µM). Besides, the growth inhibition in experiment [5] (setting [7]) was 17%; in experiment [5] (setting [8]), 98% (active); in experiment [5] (at 50.0 µM), 98.8% (active); in experiment [6] (setting [7]), 81% (active); in experiment [6] (setting [8]), 98% (active); in experiment [6] (at 50.0 µM), 99.1% (active).
On to `CC(=O)c1sc2c(c1O)c(=O)n(-c1ccccc1)c(=S)n2-c1ccccc1`, for which the growth inhibition in experiment [1] (setting [7]) was -4%; in experiment [1] (setting [8]), 75% (active); in experiment [1] (at 50.0 µM), 68.3%; in experiment [2] (setting [7]) it was 19%; in experiment [2] (setting [8]), 83% (active); in experiment [2] (at 50.0 µM), 67.4%. The growth inhibition in experiment [3] (setting [7]) was 10%; in experiment [3] (setting [8]), 88% (active); in experiment [3] (at 50.0 µM) it was 75.5% (active); in experiment [4] (setting [7]), 16%; in experiment [4] (setting [8]), 95% (active); in experiment [4] (at 50.0 µM), 80% (active). In addition, the growth inhibition in experiment [5] (setting [7]) is 25%; in experiment [5] (setting [8]) it was 94% (active); in experiment [5] (at 50.0 µM) it was 58.4%; in experiment [6] (setting [7]), -11%; in experiment [6] (setting [8]) it was 87% (active); in experiment [6] (at 50.0 µM), 29.9%.
As to `C=CCc1cc([N+](=O)[O-])ccc1O`, the growth inhibition in experiment [1] (setting [7]) was -4%; in experiment [1] (setting [8]), 80% (active); in experiment [1] (at 50.0 µM) it was 76.5% (active); in experiment [2] (setting [7]) it was 1%; in experiment [2] (setting [8]), 85% (active); in experiment [2] (at 50.0 µM), 92.1% (active). In addition, the growth inhibition in experiment [3] (setting [7]) is -2%; in experiment [3] (setting [8]), 87% (active); in experiment [3] (at 50.0 µM), 94.6% (active); in experiment [4] (setting [7]), -3%; in experiment [4] (setting [8]) it was 85% (active); in experiment [4] (at 50.0 µM), 88.7% (active). The growth inhibition in experiment [5] (setting [7]) is 3%; in experiment [5] (setting [8]), 85% (active); in experiment [5] (at 50.0 µM), 92.3% (active); in experiment [6] (setting [7]) it was -4%; in experiment [6] (setting [8]), 93% (active); in experiment [6] (at 50.0 µM) it was 90.8% (active).
Regarding `COc1nc(N)c(N=O)c(OCc2ccccc2)n1`, the growth inhibition in experiment [1] (setting [7]) was 83% (active); in experiment [1] (setting [8]) it was 97% (active); in experiment [1] (at 50.0 µM), 89% (active); in experiment [2] (setting [7]), 99% (active); in experiment [2] (setting [8]) it was 98% (active); in experiment [2] (at 50.0 µM) it was 92.6% (active). In addition, the growth inhibition in experiment [3] (setting [7]) was 62%; in experiment [3] (setting [8]), 57%; in experiment [3] (at 50.0 µM), 91.4% (active); in experiment [4] (setting [7]) it was 55%; in experiment [4] (setting [8]), 98% (active); in experiment [4] (at 50.0 µM), 89.8% (active). The growth inhibition in experiment [5] (setting [7]) is 97% (active); in experiment [5] (setting [8]) it was 98% (active); in experiment [5] (at 50.0 µM), 91.6% (active); in experiment [6] (setting [7]) it was 99% (active); in experiment [6] (setting [8]) it was 97% (active); in experiment [6] (at 50.0 µM) it was 89.3% (active).
In the case of `O=C1c2c(Br)c(Br)c(Br)c(Br)c2C(=O)N1c1nccs1`, the growth inhibition was -1% in experiment [1] (setting [7]); 51% in experiment [1] (setting [8]); 75.4% (active) in experiment [1] (at 50.0 µM); -4% in experiment [2] (setting [7]); 72% (active) in experiment [2] (setting [8]); 70.8% (active) in experiment [2] (at 50.0 µM). In addition, the growth inhibition in experiment [3] (setting [7]) was -10%; in experiment [3] (setting [8]), 54%; in experiment [3] (at 50.0 µM), 75% (active); in experiment [4] (setting [7]), -20%; in experiment [4] (setting [8]), 25%; in experiment [4] (at 50.0 µM) it was 45.5%. Besides, the growth inhibition is 11% in experiment [5] (setting [7]); 70% (active) in experiment [5] (setting [8]); 69.4% in experiment [5] (at 50.0 µM); 21% in experiment [6] (setting [7]); 72% (active) in experiment [6] (setting [8]); 72.3% (active) in experiment [6] (at 50.0 µM).
